Test results from PubChem BioAssay (Tox21).
Results filed as inconclusive are left out. The source made the active and inactive calls. Calls come from the whole dose curve; as a rule, active = well fitted curve in the direction sought with a large enough effect in the repeat runs; inconclusive = weak or mixed curves; inactive = no such curve, though single readings can be large; an effect the other way counts as inactive or inconclusive.

Key:
[1] = qHTS RealTime-Glo MT Cell Viability Assay in HEK293 cells - 0 hour (AID 1224880); note: top concentration of the series differs between compounds; nearly all actives have a fitted effect of over 45% in size
Summary of the method: (§1)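 Real-time viability in HEK293: signal arises when living cells convert a prosubstrate for NanoLuc in the medium, so luminescence tracks viable cell number. Compound (23 nL, DMSO) added 5 h post-seeding; kinetic reads at 0–40 h, 37 C.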

[2] = A CellTox Green Cytotoxicity Assay to monitor cytotoxicity in HEK293 cells - 32 hour (AID 1224881); note: nearly all actives have a fitted effect of over 40% in size
Summary of the method: (§2)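 Cells (HEK293, 600/well) and dye reagent are dispensed together. After 5 h at 37 C, 23 nL compound is pinned in. Plates stay at 37 C for 40 h with fluorescence read at 0h, 8h, 16h, 24h, 32h and 40h.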

[3] = A CellTox Green Cytotoxicity Assay to monitor cytotoxicity in HepG2 cells - 0 hour (AID 1224882); note: nearly all actives have a fitted effect of over 35% in size
Summary of the method: (§3)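 Cells and non-lytic dye reagent are dispensed together (600 HepG2 cells/well) and incubated 5 h before DMSO compound transfer. Kinetic fluorescence is then recorded in the same wells during 40 h at 37 C.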

[4] = A CellTox Green Cytotoxicity Assay to monitor cytotoxicity in HepG2 cells - 32 hour (AID 1224883); note: nearly all actives have a fitted effect of over 50% in size; note: potency is the fitted concentration of half-maximal effect
Summary of the method: as §3

[5] = A CellTox Green Cytotoxicity Assay to monitor cytotoxicity in HEK293 cells - 8 hour (AID 1224884); note: nearly all actives have a fitted effect of over 35% in size
Summary of the method: as §2

[6] = qHTS RealTime-Glo MT Cell Viability Assay in HEK293 cells - 24 hour (AID 1224886); note: nearly all actives have a fitted effect of over 50% in size; note: potency is the fitted concentration of half-maximal effect; for activity change, negative = cytotoxicity: top concentration of the series differs between compounds
Summary of the method: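 Luminescence generated by NanoLuc from substrate produced by living HEK293 cells served as the viability signal. Each value reflects the reading at its stated time point during continuous 40 h compound exposure at 37 C.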

[7] = qHTS RealTime-Glo MT Cell Viability Assay in HEK293 cells - 8 hour (AID 1224887); note: top concentration of the series differs between compounds; nearly all actives have a fitted effect of over 50% in size
Summary of the method: as §1

[8] = A CellTox Green Cytotoxicity Assay to monitor cytotoxicity in HEK293 cells - 16 hour (AID 1224888); note: nearly all actives have a fitted effect of over 35% in size
Summary of the method: as §2

[9] = qHTS RealTime-Glo MT Cell Viability Assay in HepG2 cells - 0 hour (AID 1224889); note: nearly all actives have a fitted effect of over 50% in size
Summary of the method: (§4)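 Tox21 10K library screened in qHTS format on HepG2 cells carrying RealTime-Glo reagents. Compounds were added after a 5 h preincubation, and the luminescent signal from continuous culture was measured repeatedly during 40 h treatment.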

[10] = qHTS RealTime-Glo MT Cell Viability Assay in HepG2 cells - 16 hour (AID 1224885); note: nearly all actives have a fitted effect of over 50% in size
Summary of the method: as §4
% is set by controls: 0 for no effect and ±100 for the full control effect.

CCCCNCCCC
inactive: outcome [1] | Potency [2] | Potency [3] | Potency [4] | Potency [5] | Potency [6] | Potency [7] | Potency [8] | Potency [9]

CCCCOc1cc(C(=O)NCCN(CC)CC)c2ccccc2n1
inactive: outcome [1] | Potency [2] | Potency [3] | Potency [5] | outcome [10] | Potency [8] | Potency [9]
active: Potency [4] 23.9 µM

CS(=O)(=O)c1ccc([C@@H](O)[C@@H](CF)NC(=O)C(Cl)Cl)cc1
inactive: outcome [1] | Potency [2] | Potency [3] | Potency [4] | Potency [5] | outcome [10] | Potency [7] | Potency [8] | Potency [9]

CCN(CCCc1ccccc1)CCCc1ccccc1
inactive: outcome [1] | Potency [2] | Potency [3] | Potency [4] | Potency [5] | Potency [7] | Potency [8] | Potency [9]

O=C1C=CC(=O)O1
inactive: outcome [1] | Potency [2] | Potency [3] | Potency [4] | Potency [5] | outcome [10] | Potency [7] | Potency [8] | Potency [9]

C=C(C)C(=O)OCCOP(=O)(O)O
inactive: outcome [1] | Potency [2] | Potency [3] | Potency [4] | Potency [5] | outcome [10] | Potency [7] | Potency [8] | Potency [9]

Cc1ncc(CO)c(CN)c1O
inactive: outcome [1] | Potency [2] | Potency [3] | Potency [4] | Potency [5] | Potency [6] | Potency [7] | Potency [8] | Potency [9]

C=CC1CO1 (centres undefined)
inactive: outcome [1] | Potency [2] | Potency [3] | Potency [4] | Potency [5] | Potency [6] | Potency [7] | Potency [8]

CCC1(C)NC(=O)NC1=O (centres undefined)
inactive: outcome [1] | Potency [2] | Potency [3] | Potency [5] | outcome [10] | Potency [7] | Potency [8] | Potency [9]

CC(=O)OC(C)OC(C)=O
inactive: outcome [1] | Potency [2] | Potency [3] | Potency [4] | Potency [5] | Potency [6] | Potency [7] | Potency [8] | Potency [9]

O=Cc1ccc(O)c(O)c1O
inactive: outcome [1] | Potency [2] | Potency [3] | Potency [5] | outcome [10] | Potency [6] | Potency [7] | Potency [8] | Potency [9]

CC(C)(C)c1cccc(O)c1
inactive: outcome [1] | Potency [2] | Potency [3] | Potency [5] | outcome [10] | Potency [7] | Potency [8] | Potency [9]

COc1nc(C)nc(NC(=O)NS(=O)(=O)c2ccccc2OCCCl)n1
inactive: outcome [1] | Potency [2] | Potency [3] | Potency [4] | Potency [5] | Potency [6] | Potency [7] | Potency [8]

CCOc1ccccc1N
inactive: outcome [1] | Potency [2] | Potency [3] | Potency [4] | Potency [5] | outcome [10] | Potency [7] | Potency [8] | Potency [9]

CC1CN(c2ccccc2)NC1=O (centres undefined)
inactive: outcome [1] | Potency [2] | Potency [3] | Potency [4] | Potency [5] | outcome [10] | Potency [7] | Potency [8] | Potency [9]

CN1CCN(N)CC1
inactive: outcome [1] | Potency [2] | Potency [3] | Potency [4] | Potency [5] | Potency [6] | Potency [7] | Potency [8]

O=C1CCN(c2ccccc2)N1
inactive: outcome [1] | Potency [2] | Potency [3] | Potency [4] | Potency [5] | Potency [6] | Potency [7] | Potency [8]

OCCN(CCO)c1ccccc1
inactive: outcome [1] | Potency [2] | Potency [3] | Potency [4] | Potency [5] | outcome [10] | Potency [7] | Potency [8] | Potency [9]

CCN(CC)CCOc1ccc(Cc2ccccc2)cc1
inactive: outcome [1] | Potency [2] | Potency [3] | Potency [5] | outcome [10] | Potency [7] | Potency [8] | Potency [9]

CN1CCN(C2=Nc3ccccc3Oc3ccc(Cl)cc32)CC1
inactive: outcome [1] | Potency [2] | Potency [3] | Potency [5] | outcome [10] | Potency [6] | Potency [7] | Potency [8] | Potency [9]

CN(C)C(=O)NC1(c2ccccc2)CCN(CCC[C@]2(c3ccc(Cl)c(Cl)c3)CCCN(C(=O)c3ccccc3)C2)CC1
inactive: activity change, negative = cytotoxicity [1] 0.507% [at 15.8 µM] | cytotoxicity increase [2] 19.1% [at 15.8 µM] | cytotoxicity [3] -1.48% [at 15.8 µM] | cytotoxicity increase [5] -1.4% [at 15.8 µM] | activity change, negative = cytotoxic [10] -10.4% [at 15.8 µM] | activity change, negative = cytotoxicity [7] -28.2% [at 15.8 µM] | activity change [8] -0.407% [at 15.8 µM, active compounds read high] | activity change, negative = cytotoxicity [9] -2.18% [at 15.8 µM]

OCc1c2ccccc2cc2ccccc12
inactive: outcome [1] | Potency [2] | Potency [3] | Potency [4] | Potency [5] | outcome [10] | Potency [8] | Potency [9]

Cc1nnc(SCC2=C(C(=O)O)N3C(=O)[C@@H](NC(=O)Cn4cnnn4)[C@H]3SC2)s1
inactive: outcome [1] | Potency [2] | Potency [3] | Potency [4] | Potency [5] | Potency [6] | Potency [7] | Potency [8]

NCCC(O)(P(=O)(O)O)P(=O)(O)O
inactive: outcome [1] | Potency [2] | Potency [3] | Potency [4] | Potency [5] | Potency [6] | Potency [7] | Potency [8] | Potency [9]

CCOc1ccc(NS(=O)(=O)c2ccc(N)cc2)nn1
inactive: outcome [1] | Potency [2] | Potency [3] | Potency [4] | Potency [5] | outcome [10] | Potency [8] | Potency [9]

CC[C@H]1CC[C@H](NCc2cc3c(cc2OC)[C@H]2C[C@H]2C(=O)N3C)[C@H](c2ccccc2)N1
inactive: outcome [1] | Potency [2] | Potency [3] | Potency [5] | outcome [10] | Potency [8] | Potency [9]
active: Potency [6] 21.9 µM

CCOC(=O)C1CC(=O)C(=C(O)C2CC2)C(=O)C1 (centres undefined)
inactive: outcome [1] | Potency [2] | Potency [3] | Potency [4] | outcome [10] | Potency [6] | Potency [7] | Potency [8] | Potency [9]
